Laboratory results reported in PubChem BioAssay AID1159580 (chemical genetic matrix, 2015).
Hit rate of the full screen: of about 5,500 compounds, about 2,000 (36%) were called active. Inconclusive results (about 18%) are left out. This is one part of the list. Values without a mark were called inactive. Cut-off read from the data, not from the text of the source: active = normalized growth mostly below about 0.91 (no sharp cut-off); inconclusive = no clear call, values can overlap the other calls; inactive = mostly above about 0.92.

Experiment: chemical genetic growth profiling, strain panel (AID 1159580);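 note: tested at 20 µM; growth read once vehicle control cultures reached saturation at 30 °C; 1 = growth at the plate median or of vehicle wells; lower values mean less growth of the strain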
Conditions: S. cerevisiae deletion strains, growth OD
[1] = locus YAL040C, strain CLN3, active compounds read low
[2] = locus YCL061C, strain MRC1 (second series), active compounds read low
[3] = locus YDR363W, strain ESC2, active compounds read low
[4] = locus YER002W, strain NOP16, active compounds read low
[5] = locus YMR307W, strain GAS1, active compounds read low
[6] = locus YNL175C, strain NOP13, active compounds read low
[7] = locus YNL197C, strain WHI3, active compounds read low
[8] = locus YNL224C, strain SQS1, active compounds read low
[9] = locus YOR083W, strain WHI5 (second series), active compounds read low
[10] = locus YPL241C, strain CIN2, active compounds read low

Structure (SMILES)	normalized growth [1]	normalized growth [2]	normalized growth [3]	normalized growth [4]	normalized growth (locus YMR263W, strain SAP30, active compounds read low)	normalized growth [5]	normalized growth (locus YNL153C, strain GIM3, active compounds read low)	normalized growth [6]	normalized growth [7]	normalized growth [8]	normalized growth (locus YNL322C, strain KRE1, active compounds read low)	normalized growth [9]	normalized growth (locus YDR150W, strain NUM1, active compounds read low)	normalized growth (locus YGR078C, strain PAC10, active compounds read low)	normalized growth (locus YNL128W, strain TEP1, active compounds read low)	normalized growth (locus YPL055C, strain LGE1, active compounds read low)	normalized growth [10]	normalized growth (locus YAL013W, strain DEP1, active compounds read low)	normalized growth (locus YJR075W, strain HOC1, active compounds read low)
NC(=NCc1ccc(Cl)c(Cl)c1)NC(=O)c1nc(Cl)c(N)nc1N	1.01	0.999	0.992	1.01	1.01	0.993	0.995	1.02	1.03	1.03	0.966	1.01							
CC(=O)OCC1=C(C(=O)O)N2C(=O)[C@@H](NC(=O)CCC[C@@H](N)C(=O)O)[C@H]2SC1	0.993	1	1.03	1.02		0.997		1.01	1.02	1.03		1.04	1.01	0.993	0.98	1.01	1		
c1ccc2c(c1)[I+]c1ccccc1-2	1.05	0.63 (active)	0.302 (active)	1.02				1.03	0.958	0.892 (active)		0.569 (active)					0.517 (active)	0.513 (active)	0.429 (active)
